Compound activity (PubChem BioAssay)
KB-3-1 tox: qHTS assay for MDR1-selective chemotherapeutics: Primary screen using the parental adenocarcinoma cell KB-3-1 | KB-3-1 viability, CellTiter-Glo ATP luminescence, 72 h | hit rate 1.4% among 400,000 | Potency, µM (top dose mostly 46.1 µM), actives largely listed as cytotoxic; note: nearly all actives have a fitted effect of over 60% in size
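KB-3-1 cells, DMEM (no phenol red) + 10% FBS; compound by pin transfer, 72 h, 37 °C. Readout: CellTiter-Glo luminescence after 10 min. Data normalized, curve-fitted.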
DT40 TDP1 no CPT: qHTS for Inhibitors of human tyrosyl-DNA phosphodiesterase 1 (TDP1): qHTS in cells in absence of CPT; Potency, µM (series often up to 46.2 µM), actives largely listed as inhibitors; hit rate 15% among 420,000; DT40 Tdp1-/- hTDP1 cells, no CPT, ATP luminescence, 48 h; AID 686978, 2013; note: nearly all actives have a fitted effect of over 55% in size
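Chicken DT40 Tdp1-/- cells stably complemented with human TDP1 were seeded at 400 cells/well with DMSO in place of 20 nM camptothecin. After compound pinning, cells grew at least 48 hr at 37 °C; viability read by CellTiter-Glo luminescence.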
HT1080-NT tox: qHTS for induction of synthetic lethality in tumor cells producing 2HG: qHTS for the HT-1080-NT fibrosarcoma cell line. HT-1080-NT fibrosarcoma viability, CellTiter-Glo ATP luminescence, 48 h. Potency, µM (top dose mostly 46.1 µM), usual class: cytotoxic. hit rate 1.6% among 360,000. AID 686970, 2013;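 note: NT is the 2HG producing partner of a matched IDH1 knockdown line; nearly all actives have a fitted effect of over 55% in size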
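750 cells/well, RPMI + 5% FBS; 2 h settle, compound pin-transfer, 48 h at 37 degrees C. CellTiter-Glo 10 min RT, luminescence. Normalized to DMSO and media-only wells.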
HT1080 IDH1KD tx: qHTS for induction of synthetic lethality in tumor cells producing 2HG: qHTS for the HT-1080-IDH1KD cell line. Potency, µM (top dose mostly 46.1 µM), most hits filed as cytotoxic. HT-1080 IDH1 knockdown viability, ATP luminescence, 48 h. hit rate 2% among 360,000
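IDH1KD HT-1080 cells, 750/well, RPMI + 5% FBS; compound pinned after 2 h settling; 48 h, 37 °C; CellTiter-Glo luminescence; % activity normalised to DMSO and no-cell wells; curves fitted, classed by r2 and efficacy.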
TDP1 cell CPT: qHTS for Inhibitors of human tyrosyl-DNA phosphodiesterase 1 (TDP1): qHTS in cells in presence of CPT; Potency, µM (titrated, usually from 46.2 µM), actives largely listed as inhibitors; hit rate 12% among 420,000; chicken DT40 Tdp1-/-;hTDP1 cells + 20 nM CPT, ATP luminescence, 48 h; note: nearly all actives have a fitted effect of over 55% in size
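Chicken DT40 Tdp1-/- cells complemented with human TDP1, 400 cells/well, exposed to compounds plus 20 nM camptothecin for at least 48 h at 37 C; viability read as ATP content by CellTiter-Glo luminescence.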
KB-V1 MDR tox: qHTS assay for MDR1-selective chemotherapeutics: Primary screen using the drug-selected MDR subline cells KB-V1. KB-V1 MDR cells viability, CellTiter-Glo, 72 h. Potency, µM (titrated, usually from 46.1 µM), usual class: cytotoxic. hit rate 3.4% among 400,000; note: nearly all actives have a fitted effect of over 60% in size
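qHTS viability screen in drug-selected KB-V1 MDR cells: 72 h compound treatment at 37 degrees C, ATP luminescence end point.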
Numbers stand for hits; [ ] = another dose, or the depositor's remark. Shown are actives, neighbours in structure and some others; about 19% of the full set was active somewhere. Calls come from the whole dose curve; as a rule, active = well fitted curve in the direction sought with a large enough effect; inconclusive = small, poorly fitted or top-dose-only effect, or another doubt; inactive = no such curve, though single readings can be large; an effect the other way counts as inactive or inconclusive.

What do the screens show for `CCCCn1c(SCC(=O)NCc2ccc(OC)c(C(=O)O)c2)nc2cc(S(N)(=O)=O)ccc21`?
KB-3-1 tox: inactive; DT40 TDP1 no CPT: inactive; HT1080-NT tox: inactive; HT1080 IDH1KD tx: inactive; TDP1 cell CPT: inactive; KB-V1 MDR tox: inactive

Results for CCOC(=O)c1csc(N/N=C2\CCCc3ccccc32)n1 ?
KB-3-1 tox: inactive; DT40 TDP1 no CPT: 16µM; HT1080-NT tox: inactive; HT1080 IDH1KD tx: inactive; TDP1 cell CPT: inconclusive; KB-V1 MDR tox: inactive

What do the screens show for `CC(C)NS(=O)(=O)c1cc(C(F)(F)F)ccc1/C=C/C(=O)O`?
KB-3-1 tox: inactive; DT40 TDP1 no CPT: inconclusive; TDP1 cell CPT: inconclusive; KB-V1 MDR tox: inactive

Results for O=C(c1cccc(S(=O)(=O)N2CCOCC2)c1)N1CCN(c2ccccc2)CC1 ?
KB-3-1 tox: inactive; DT40 TDP1 no CPT: inactive; HT1080-NT tox: inactive; HT1080 IDH1KD tx: inactive; TDP1 cell CPT: inactive; KB-V1 MDR tox: 18µM

Results for O=C(/C=C/[C@H]1O[C@@H](n2ccc(=O)[nH]c2=O)[C@H](O)[C@@H]1O)NC(c1ccccc1)c1ccccc1 ?
KB-3-1 tox: inactive; DT40 TDP1 no CPT: inactive; HT1080-NT tox: inactive; HT1080 IDH1KD tx: inactive; TDP1 cell CPT: inactive; KB-V1 MDR tox: inactive

Results for CC1CCCCN1S(=O)(=O)c1ccc(NC(=O)c2ccco2)cc1 (stereo unspecified) ?
KB-3-1 tox: inactive; DT40 TDP1 no CPT: inconclusive; HT1080-NT tox: inactive; HT1080 IDH1KD tx: inactive; TDP1 cell CPT: inactive; KB-V1 MDR tox: inactive

Results for CCOC(=O)N1CCC(NC(=O)Cc2ccccc2)CC1 ?
KB-3-1 tox: inactive; DT40 TDP1 no CPT: inactive; HT1080-NT tox: inactive; HT1080 IDH1KD tx: inactive; TDP1 cell CPT: inactive; KB-V1 MDR tox: inactive

What do the screens show for `O=C(NCc1cccc(C(F)(F)F)c1)c1csc(COCCO)n1`?
KB-3-1 tox: inactive; DT40 TDP1 no CPT: inactive; HT1080-NT tox: inactive; HT1080 IDH1KD tx: inactive; TDP1 cell CPT: inactive; KB-V1 MDR tox: inactive

What do the screens show for `CNC(=O)/C(C#N)=C/c1c(N2CCN(c3ccccc3)CC2)nc2c(C)cccn2c1=O`?
KB-3-1 tox: inactive; DT40 TDP1 no CPT: 15µM; HT1080-NT tox: inactive; HT1080 IDH1KD tx: inactive; TDP1 cell CPT: inconclusive; KB-V1 MDR tox: inactive

Results for COc1ccccc1CNC(=O)[C@H](C)NC(=O)C1CCN(C(=O)[C@H](CCSC)NC(=O)OC(C)(C)C)CC1 ?
KB-3-1 tox: inactive; DT40 TDP1 no CPT: inactive; HT1080-NT tox: inactive; HT1080 IDH1KD tx: inactive; TDP1 cell CPT: inactive; KB-V1 MDR tox: inactive

Results for Cc1ccc(OCCC(=O)OCC(=O)NCCc2ccc(Cl)cc2)cc1 ?
KB-3-1 tox: inactive; DT40 TDP1 no CPT: inactive; HT1080-NT tox: inactive; HT1080 IDH1KD tx: inactive; TDP1 cell CPT: inactive; KB-V1 MDR tox: inactive

Results for CCN(CC)C(=O)[C@H]1CC(CC(=O)NCCCn2ccnc2)C(=O)N2CCc3c([nH]c4ccccc34)[C@]12C (stereo partly specified) ?
KB-3-1 tox: inactive; DT40 TDP1 no CPT: inactive; HT1080-NT tox: inactive; HT1080 IDH1KD tx: inactive; TDP1 cell CPT: inactive; KB-V1 MDR tox: inactive

Results for CCOC(=O)Nc1ccc2c(c1)N(C(=O)CCN1CCN(C)CC1)c1ccccc1S2 ?
KB-3-1 tox: inactive; DT40 TDP1 no CPT: inactive; HT1080-NT tox: inactive; HT1080 IDH1KD tx: inactive; TDP1 cell CPT: inconclusive; KB-V1 MDR tox: inconclusive

Results for O=C(CSc1nnc2scc(-c3ccc(Cl)cc3)n12)Nc1ccc(F)cc1 ?
KB-3-1 tox: inactive; DT40 TDP1 no CPT: inactive; TDP1 cell CPT: inactive; KB-V1 MDR tox: inactive

What do the screens show for `COc1ccc(OCc2nc3c4c(ncn3n2)-c2ccccc2CC42CCCC2)cc1`?
KB-3-1 tox: inactive; DT40 TDP1 no CPT: inconclusive; HT1080-NT tox: inactive; HT1080 IDH1KD tx: inactive; TDP1 cell CPT: inconclusive; KB-V1 MDR tox: 12µM
